These results are taken from PubChem BioAssay AID2685 (National Center for Advancing Translational Sciences (NCATS), 2010).

The campaign covered roughly 320,000 compounds. About 2,100 (0.66%) were called active. About 53% were inconclusive and are not listed. The call rests on the fitted dose curve; in most records, active means well fitted inhibition curve with a large enough effect in the signal ratio, with a control signal flat (not every such curve was filed as active); inconclusive means small, poorly fitted or top-dose-only effect, or effect the other way, or a change in a side signal; inactive means flat fitted curve, though single readings scatter; the % refers to the signal ratio. The full list was thinned out, with actives kept by preference.
Potency means the concentration at half of the fitted maximal effect.

This experiment is described as follows: qHTS Assay for Lipid Storage Modulators in Drosophila S3 Cells.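 On cell number change: cells counted by Cell Tracker Red CMTPX staining in the red channel.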 On lipid storage change, negative = inhibition: on the % scale 0 is the no-effect control and ±100 the full control effect. Particulars: BODIPY lipid droplet fluorescence, 18-24 h, cells fed with added oleic acid; cell number change: measured here: cell count max response; series mostly up to 46.1 µM; lipid storage change, negative = inhibition: at the top concentration. An outline of the steps: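 Drosophila S3 cells loaded with oleic acid (400 uM, as added) and compounds at several concentrations; lipid droplets imaged by 488-nm laser-scanning cytometry, 500–530 nm intensity and object ratio to cell channel. Percent activity normalized to 20 uM Triacsin C.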
Consider `O=C(NCC1CCCO1)c1ccc(NS(=O)(=O)c2cccc([N+](=O)[O-])c2)cc1` (stereo unspecified), for which the molecule was classed as inactive and the cell number change is 5.5%. For the molecule `COCCCN1C(=O)C(O)=C(C(=O)c2ccco2)C1c1ccccc1` (stereo unspecified), the Potency was 3.66 µM (active) and the cell number change is -2.26%.

On to `Cc1cc(NC(=O)c2ccc(S(=O)(=O)N3CCOCC3)cc2)nc2c1c(=O)oc1ccccc12`, for which the molecule was classed as inactive and the cell number change is -0.276%. For `COc1ccc(/C=N/Nc2nnc(-c3ncc[nH]3)c3ccccc23)cc1`, the “lipid storage change, negative = inhibition” value is -8.98% (inactive) and the cell number change was found to be -1.94%. `CCN1CCN(Cc2ccc(NC(=O)c3ccc(C)c(NC(=O)c4c[nH]c5cc(C(F)(F)F)ccc5c4=O)c3)cc2C(F)(F)F)CC1`: the Potency is 10.3 µM (active) and the cell number change is -28.9%.

As for `O=C(Cn1c(CSc2ccccc2)nc2ccccc21)Nc1ccccc1`, the “lipid storage change, negative = inhibition” value is 2.53% (inactive).

For the molecule `COC(=O)c1cn(CC(=O)N2C(C)CCCC2C)c2ccccc12` (stereo unspecified), the “lipid storage change, negative = inhibition” value was 1.45% (inactive) and the cell number change was 9.64%. With `CCOC(=O)c1ccc(NC(=O)c2nc[nH]c2C(=O)N[C@@H](CC(C)C)C(=O)OC(C)(C)C)cc1`, the “lipid storage change, negative = inhibition” value was -1.73% (inactive) and the cell number change worked out at -3.92%. `COc1cc(/C=C/C(=O)O)cc(S(=O)(=O)NCCO)c1OC`: the “lipid storage change, negative = inhibition” value is -2.02% (inactive) and the cell number change came to -11.7%. `COCCN1CN=C(Nc2nc(C)c3ccc(C)cc3n2)NC1`: the “lipid storage change, negative = inhibition” value is 7.94% (inactive) and the cell number change is 3.94%. Turning to `Cc1c(C(=O)N(C)Cc2ccccc2)oc2ccc(S(=O)(=O)N3CCCC3)cc12`, the “lipid storage change, negative = inhibition” value is 20.7% (inactive) and the cell number change was -25.2%. Turning to `CN1CCN(C(c2ccccc2)c2ccccc2)CC1`, the molecule was called inactive and the cell number change was 2.24%. In the case of `Cc1ccccc1NC(=O)CCC(=O)OCCCC(F)(F)C(F)(F)F`, the “lipid storage change, negative = inhibition” value is 20.7% (inactive) and the cell number change was 12.7%. With `CCOC(=O)C1(Cc2cccc(Cl)c2)CCCN(C(=O)c2cc(C)on2)C1` (stereo unspecified), the “lipid storage change, negative = inhibition” value was -14.8% (inactive) and the cell number change turned out to be 6.36%. On to `Cc1cc(/C(N)=N/OC(=O)Nc2ccccc2)no1`, for which the “lipid storage change, negative = inhibition” value is -0.219% (inactive) and the cell number change was 22.2%. On to `COc1ccc(S(=O)(=O)Nc2ccccc2C(=O)N2CCOCC2)cc1C`, for which the molecule was classed as inactive and the cell number change was -5.26%. In the case of `CNC(=O)CN(C)S(=O)(=O)c1ccc(F)cc1`, the Potency is 20.6 µM (active). As for `CCCOc1ccc(Br)cc1CSC(=N)N`, the Potency is 18.4 µM (active) and the cell number change was -27.5%. For `COc1cc(CN2CCN(C(c3ccccc3)c3ccccc3)CC2)cc(OC)c1OC`, the “lipid storage change, negative = inhibition” value is 21.4% (inactive) and the cell number change worked out at 6.8%.

With `C=CCNC(=S)N1CCN(CCN=CC2=C(O)CC(c3cccs3)CC2=O)CC1` (stereo unspecified), the “lipid storage change, negative = inhibition” value is 3.99% (inactive) and the cell number change is 17.2%. In the case of `COCC(=O)Nc1ccc(C(C)C)cc1`, the call was inactive and the cell number change is 24.3%. Regarding `CCOC(=O)c1c(NC(=O)CSc2nnc(C)s2)sc2c1CCCCC2`, the molecule was called inactive and the cell number change is -12.5%. Take `O=C(CCCC(=O)c1ccccc1)NCCc1ccccc1F`: the result was inactive and the cell number change came to 22%. As to `COc1ccc(NC(=O)COC(=O)C2CCC2)cc1Cl`, the “lipid storage change, negative = inhibition” value is 6.28% (inactive) and the cell number change is 12.2%.

For `CCOC(=O)c1ccc(NC(=O)CSc2nnc(CNC(=O)c3ccco3)o2)cc1`, the Potency was 3.66 µM (active) and the cell number change was -21.5%. With `CC(C)CC(=O)NC(c1ccccc1)c1c(O)ccc2ccccc12` (stereo unspecified), the “lipid storage change, negative = inhibition” value was 27% (inactive) and the cell number change is -6.8%.

For the molecule `O=C(Nc1ccc(F)cc1)c1cccc(N2C(=O)C3C4C=CC(C4)C3C2=O)c1` (stereo unspecified), the “lipid storage change, negative = inhibition” value is -23.4% (inactive) and the cell number change is -17.9%. For `O=C1CCCN1CCCNS(=O)(=O)c1ccc(F)c(F)c1`, in that order: -21.9% (inactive) and 3.84%. For the molecule `CCn1c(=O)c2sccc2n2c(CCCC(=O)N3CCN(c4ccccn4)CC3)nnc12`, the Potency was 23.1 µM (active) and the cell number change is -5.66%. Turning to `Cc1ccccc1S(=O)(=O)Nc1cccnc1`, the “lipid storage change, negative = inhibition” value was 4.78% (inactive) and the cell number change is 1.91%.

Regarding `COc1ccc(C(=O)NCCCc2ccccc2)cc1OC`, the “lipid storage change, negative = inhibition” value was 2.62% (inactive) and the cell number change was found to be -16.4%. Turning to `O=C(O)c1ccccc1C(=O)N1CC=C(c2ccccc2)CC1`, the “lipid storage change, negative = inhibition” value was -0.597% (inactive) and the cell number change came out at 1.73%. With `O=C(CCCN1C(=O)/C(=C/c2cccs2)SC1=S)NNC(=O)c1ccccc1O`, the Potency was 6.51 µM (active) and the cell number change was -24.1%. As to `CCOc1ccc2oc(C(=O)NC(C)(C)CC)c(C)c2c1`, the molecule was classed as inactive and the cell number change was -22.3%.

Regarding `CCOc1ccc(S(=O)(=O)N2CCC(C(=O)NCC3CCCO3)CC2)cc1Cl` (stereo unspecified), the molecule was classed as inactive and the cell number change is 20.5%. For `COc1cc(NC(=O)c2ccccc2Cl)ccc1NC(=O)c1cccs1`, the “lipid storage change, negative = inhibition” value is -3.53% (inactive) and the cell number change was determined as 16.4%. With `O=C(CCCCCn1c(=S)[nH]c2ccc(N3CCOCC3)cc2c1=O)NCCc1ccccc1`, the “lipid storage change, negative = inhibition” value was -1.13% (inactive) and the cell number change came to -6.4%. Regarding `CCOC(=O)Cc1csc(SCC(=O)NC(C)C23CC4CC(CC(C4)C2)C3)n1` (stereo unspecified), the Potency was 1.64 µM (active) and the cell number change is 5.41%. With `CCn1cnc2c1c(=O)n(CC(=O)OC(C)C(N)=O)c(=O)n2Cc1ccccc1` (stereo unspecified), the “lipid storage change, negative = inhibition” value was -5.23% (inactive) and the cell number change came to 10.8%. For the molecule `Cc1ccc(-n2ncc3c2CC(C)(C)CC3NC(=O)CCn2cncn2)cc1` (stereo unspecified), the call was inactive and the cell number change was determined as -18.7%. For `CN(C)CCCNc1oc(-c2cccc(Cl)c2)nc1C#N`, the Potency was 23.1 µM (active) and the cell number change was found to be 5.97%. Turning to `COc1ccccc1NS(=O)(=O)c1ccc2oc(SCc3ccc(F)cc3)nc2c1`, the “lipid storage change, negative = inhibition” value is -11.7% (inactive) and the cell number change is -19.8%. `COc1ccc(NC(=O)c2ccccc2N2C(=O)C3C4C=CC(C5CC45)C3C2=O)c(OC)c1` (stereo unspecified): the “lipid storage change, negative = inhibition” value is -7% (inactive) and the cell number change came to -15.3%. For `Nc1nnc(SCC(=O)Nc2ccc(Cl)c(C(=O)O)c2)s1`, in that order: -24.1% (inactive) and -0.289%. On to `Nc1nc(-c2ccccc2)c(-c2ccccc2)n1N`, for which the result was inactive. In the case of `CCOc1ccccc1-n1c(SCC(=O)N2CCOCC2)nnc1-c1ccccn1`, the “lipid storage change, negative = inhibition” value is 3.34% (inactive) and the cell number change was 1.75%.

On to `Cc1ccc2nc(SCC(=O)Nc3cc(C)on3)nc(=O)n2c1`, for which the cell number change turned out to be 23.9% and the lipid storage change, negative = inhibition is -10.5% [at 0.0737 µM] (inactive).
